The list is not random: actives were taken first. Their share in the collection is about 10%.
BAZ2B block: inhibitors of human BAZ2B bromodomain. Q9UIF8. AlphaScreen BAZ2B-H3K14Ac peptide displacement. Potency, µM (top dose mostly 114 µM), for inactives: at the highest dose activity change, negative = inhibition, hits mostly inhibitors. actives 4.4% (n = 360,000); also: % is scaled to controls: 0 for no effect and ±100 for the full control effect; nearly all actives have a fitted effect of over 60% in size
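Inhibition is scored as reduced AlphaScreen emission. The BAZ2B/b-H3(5-23)K14Ac complex (50 nM each) in PBS pH 7.4, 0.01% Tween-20 meets compound (up to 110 uM) for 30 min at RT before bead addition.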
G9a inh: G9a (human) methyltransferase inhibition; Potency, µM (doses to about 102 µM), for inactives: top-dose activity, negative = inhibition, most hits filed as inhibitors; actives 8.8% (n = 350,000); G9a H3K9 monomethylation, AlphaScreen, 2 h; also: % is scaled to controls: 0 for no effect and ±100 for the full control effect; nearly all actives have a fitted effect of over 75% in size
Target sequence (Q96KQ7 913-1193 limits assumed): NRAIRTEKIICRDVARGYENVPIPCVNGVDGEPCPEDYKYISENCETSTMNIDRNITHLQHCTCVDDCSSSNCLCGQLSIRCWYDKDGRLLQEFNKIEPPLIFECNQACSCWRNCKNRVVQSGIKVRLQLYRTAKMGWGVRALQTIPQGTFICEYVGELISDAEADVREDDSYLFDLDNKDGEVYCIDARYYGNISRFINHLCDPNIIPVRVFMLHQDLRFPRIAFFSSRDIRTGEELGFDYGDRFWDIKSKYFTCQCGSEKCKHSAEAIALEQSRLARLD
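AlphaScreen read-out: biotin-H3K9 peptide (500 nM) methylation by 20 nM enzyme with 20 uM SAM, 2 h at room temperature after 15 min compound preincubation; anti-monomethyl H3K9 antibody plus donor/acceptor beads, 10 min dark.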
L3MBTL1 block: inhibitors of human L3MBTL1; Q9Y468; AlphaScreen L3MBTL1–H3K9me1 peptide binding; Potency, µM (highest dose often 57.1 µM), for inactives: at the top dose activity, negative = inhibition, most hits filed as inhibitors; actives 0.66% (n = 230,000); also: % is scaled to controls: 0 for no effect and ±100 for the full control effect; nearly all actives have a fitted effect of over 60% in size
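L3MBTL1 (50 nM) pre-complexed 30 min with biotinylated H3(1-15)K9me1 peptide (75 nM), then compounds added for 30 min at room temperature; AlphaScreen streptavidin donor/nickel chelate acceptor beads (10 ug/mL final) read after 30 min dark incubation.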
GLS inh: blocks human kidney-isoform glutaminase activity. O94925. actives 0.21% (n = 410,000). Potency, µM (top dose mostly 45.5 µM), for inactives: at the top dose activity change, negative = inhibition, usual class: inhibitors. GLS enzymatic activity, qHTS titration; also: % is scaled to controls: 0 for no effect and ±100 for the full control effect
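Enzyme dispensed in phosphate buffer (45 mM, pH 8.2, 0.02% Tween-20), compounds pinned in, then 1 mM L-glutamine solution and the glutamate oxidase–HRP–Amplex Red mix added; fluorescence read immediately and again after 30 min at room temperature.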
JMJD2A Tudor inh: blocks the human JMJD2A Tudor domain | Potency, µM (highest dose often 114 µM), inactives show at the top dose activity change, negative = inhibition, hits mostly inhibitors | AlphaScreen JMJD2A-Tudor / H3K4me3 peptide binding | actives 4.4% (n = 390,000) | AID 504339 | O75164; also: % is scaled to controls: 0 for no effect and ±100 for the full control effect; nearly all actives have a fitted effect of over 50% in size
HP1b chromo inh: HP1-beta chromodomain-methylated histone interaction inhibition | P83916 | AID 540317 | Potency, µM (top dose mostly 114 µM), without a hit: top-dose activity change, negative = inhibition, hits mostly inhibitors | AlphaScreen HP1-beta / biotin-H3K9me3 peptide binding | actives 0.56% (n = 390,000); also: nearly all actives have a fitted effect of over 70% in size
Target sequence (P83916 whole entry, looked up): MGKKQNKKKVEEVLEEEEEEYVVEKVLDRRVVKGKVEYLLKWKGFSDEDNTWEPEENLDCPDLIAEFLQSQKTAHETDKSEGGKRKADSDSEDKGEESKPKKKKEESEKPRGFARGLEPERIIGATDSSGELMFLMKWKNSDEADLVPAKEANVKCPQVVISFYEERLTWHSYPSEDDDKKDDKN
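HP1-beta protein (50 nM final) preincubated 30 min at room temperature with biotinylated H3(1-18)K9me3 peptide (50 nM) in PBS pH 7.4, 0.01% Tween-20, then compound added for 30 min. AlphaScreen streptavidin donor/nickel chelate acceptor beads (10 ug/mL final), 30 min dark, luminescence read.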
Numbers without * were called inactive; u = inconclusive; x = not tested or not shown; [ ] = another dose, or the depositor's remark. Calls follow the shape of the dose curve; as a rule, active = well fitted curve in the direction sought with a large enough effect; inconclusive = small, poorly fitted or top-dose-only effect, or another doubt; inactive = no such curve, though single readings can be large; an effect the other way counts as inactive or inconclusive. Potency is read from the fitted curve at half-maximal effect.

SMILES | BAZ2B block | G9a inh | L3MBTL1 block | GLS inh | JMJD2A Tudor inh | HP1b chromo inh
[O-][n+]1c2ccccc2[n+]([O-])c2cc(O)ccc21 | 40µM* | 1.4µM* | x | 120% | 79µM* | 45µM*
COc1ccc(NC(=O)CN2CCN(C3c4ccccc4-c4ccccc43)CC2)c(OC)c1 | u | 45µM* | 7% | 6% | u | -18%
COc1ccc(NC(=O)Cn2c(=O)oc3cc(S(=O)(=O)NCc4ccccc4)ccc32)c(OC)c1 | 4% | 1%[59 µM] | x | 3% | -11% | -13%
CC(=O)c1ccc2c(c1)C1C=CCC1C(C(=O)O)N2 (stereo not given) | 6.3µM* | -174%[12.7 µM] | 1.3µM* | 2.5µM* | 6.3µM* | 20µM*
COc1cccc(C2NC(=O)c3sc(=S)n(-c4ccccc4)c3N2)c1 (stereo not given) | -31% | 40µM* | x | 24% | -26% | 28%
C=CCN(C(C(=O)OC)C(C)C)S(=O)(=O)CCl (stereo not given) | x | x | x | x | 2% | 41%
CN(C=[N+](C)C)c1cccc2c1C(=O)c1ccccc1C2=O | 18µM* | u | u | -5% | 45µM* | 16µM*
CC(=O)NCc1ccc(C(=O)COC(=O)COc2ccccc2)s1 | -31% | 20µM* | -9% | -15% | -9% | 23%
CNC(=O)c1sc(=S)n(-c2ccc(OC)cc2)c1N | -32% | 5% | -15% | 1% | -15% | 13%
CC(=O)Nc1ccc(NC(=O)CCC(=O)c2ccc(C)cc2)cc1 | 3% | 8%[59 µM] | x | -7% | -2% | 52%
O=C(O)c1cc2c(ccc3ccccc32)oc1=O | -2% | u | x | x | x | x
CCc1ccccc1NC(=O)Cn1nnc(-c2nc(-c3ccncc3)no2)c1N | -13% | 7.1µM* | x | -5% | -1% | 31%
O=C(Cn1cnc2ccccc21)c1ccccc1 | -37% | x | 2% | -12% | -5% | 59%
Cc1ccccc1CN1C(=O)c2ccccc2S(=O)(=O)c2ccc(C(=O)OCC3CCCO3)cc21 (stereo not given) | -4% | -3%[59 µM] | x | 0% | -23% | 44%
COc1ccc(NCc2nc3ccccc3n2CCOc2ccccc2)cc1 | 18µM* | 32µM* | u | -1% | 40µM* | -67%
C#CCOCCOCCOCCNc1nc(N2CCN(C(=O)CCCCCCCCCCNC(=O)[C@H](CCCCN)n3cc(CCO)nn3)CC2)nc(N2CCN(C(=O)CCCCCCCCCCNC(=O)[C@@H]([C@H](C)O)n3cc(C)nn3)CC2)n1 | 50µM* | -1%[2.33 µM] | -96% | u | 79µM* | -23%
c1ccc(N2CCN(Cc3nc4ccccc4[nH]3)CC2)nc1 | 1% | -23% | x | -4% | -13% | 31%
COc1ccc(Cc2n[nH]c(=S)o2)cc1 | -4% | x | 8% | 12% | 32µM* | 26%
O=C(O)Cc1nnc(-c2cc3ccccc3[nH]2)s1 | x | x | x | x | -34% | x
COc1ccc(S(=O)(=O)NCCS(=O)(=O)N2CCN(c3ccccc3)CC2)cc1C | -13% | 5%[59 µM] | x | 26% | -33% | 16%[57 µM]
O=C(COc1ccccc1F)OCc1cc(=O)n2nc(-c3cccs3)sc2n1 | -24% | 32%[59 µM] | x | -15% | -27% | 0%
O=C(CN1CCc2ccccc21)NC(=O)NCc1ccccc1 | x | 32µM* | -14% | 0% | -9%[11.4 µM] | -11%
O=C(Nc1ccccc1N1CCCC1)c1ccc([N+](=O)[O-])o1 | 32µM* | 3%[12.7 µM] | x | 13% | u | -15%
Cc1c(CCC(=O)NCc2cccc(Cl)c2)c(=O)oc2c(C)c(O)ccc12 | -10% | 6%[59 µM] | x | 1% | -20% | 25%
CCN(CC)CCCNC(=O)c1nn(C)c2c1CSc1ccccc1-2 | 3% | -47%[59 µM] | x | 5% | 2% | 40%
SMILES | BAZ2B block | G9a inh | L3MBTL1 block | GLS inh | JMJD2A Tudor inh | HP1b chromo inh
Cc1ccc(NC(=O)CCn2c(=O)[nH]c3ccsc3c2=O)cc1 | -10% | 2% | 37% | -2% | -15% | 36%
Cc1cc(O)c(CN(C)C)c2c1C(=O)/C(=C/c1ccco1)O2 | -22% | 6.3µM* | x | -23% | -26% | -9%
CCOc1ccc(S(=O)(=O)N2CCN(C(=O)c3cc(-c4ccccc4)nn3-c3ccccc3)CC2)cc1 | -6% | 40µM* | 3% | 1% | -25% | 11%
COc1cccc(OC(=O)CSc2nnc(-c3cccs3)o2)c1 | u | u | x | 1% | -11% | 49%
COc1ccc(C(=O)C2CCCN(C(=O)c3ccc(CSC)o3)C2)cc1F (stereo not given) | -33% | 32µM* | x | -1% | -32% | 10%
COc1cccc(CN2CCN(Cc3ccc4c(NC(C)=O)cccc4n3)CC2CCO)c1 (stereo not given) | -12% | 50µM* | 1% | -12% | 22µM* | 31%
Cc1ccc2ncc(C(=O)NC(C)c3ccccc3)c(=O)n2c1 (stereo not given) | -1% | 6%[59 µM] | x | -12% | -13% | 15%
O=C(CSC(=S)N1CCOCC1)Nc1nccs1 | 0% | 0% | x | 0% | 4% | 51%
CCN(c1cc(C)cc(C)c1)S(=O)(=O)c1nnc(NC(=O)c2cccc(F)c2)s1 | -19% | -7%[59 µM] | x | 8% | -12% | 34%
CC(=O)Nc1ccccc1-c1nc2ccccc2n(Cc2cccc(Br)c2)c1=O | -31% | u | x | -3% | u | 24%
Cc1ccccc1NC(=S)NC(=O)/C=C/c1ccco1 | 56µM* | x | u | 11% | u | u
CC1CC=CC2C1C(=O)N(Cc1ccccc1)C2c1ccc(F)c(/C=C/c2ccccc2)c1 (stereo not given) | x | x | x | x | -11% | 29%
Cc1[nH]n(-c2ccccc2)c(=O)c1C(c1ccccc1C(=O)O)c1c(C)[nH]n(-c2ccccc2)c1=O | -29% | u | 5% | -1% | -10% | 34%
COc1ccc(CCNC(=O)CSc2ccccc2)cc1OC | -14% | -28%[59 µM] | -4% | 8% | -10% | 12%
Cc1ccc(Cn2c(C(=O)O)c(CNC3CCCCCC3)c3ccc(C)cc32)cc1 | -15% | -33%[59 µM] | x | 11% | -21% | 9%
COc1cc(OC)c(NC(=O)N2CCc3cc(S(=O)(=O)N4CCC(C)CC4)ccc32)cc1Cl | 2% | -1%[59 µM] | x | -13% | -17% | 5%
CSc1ccc(CCNC(=O)c2ccc3c(c2)nc2n3CCCCC2)cc1 | -5% | -1%[59 µM] | x | 8% | -20% | 22%[57 µM]
Cc1cc(-c2ccco2)c(C#N)c2nc3ccccc3n12 | -27% | 13µM* | -25% | -20% | -6%[57.1 µM] | 49%
Cc1ccc2scc(CN3CCCC3)c2c1 | x | x | x | 1% | 6% | 30%
O=C(/C=C/c1ccc(-c2ccccc2[N+](=O)[O-])o1)c1ccc(F)cc1 | 22µM* | 35µM* | -29% | -5% | u | u
